# Results as given in PubChem BioAssay (Tox21).
# Several values for one entry are separate records, joined by “and”; a condition that tells them apart may be missing. Equal values may be shown once. Results filed as inconclusive are left out. A call without a number means that no potency is given here. The source holds several records for some structures; these can differ, active in one and inactive in another. Activity calls are given as the source filed them. Unless noted, the call rests on the fitted dose curve; in most records, active means well fitted curve in the direction sought with a large enough effect in the repeat runs; inconclusive means weak or mixed curves; inactive means no such curve, though single readings can be large; an effect the other way counts as inactive or inconclusive.
# Legend:
# [1] = target: Progesterone receptor (Homo sapiens) (UniProt P06401); assay: qHTS assay to identify small molecule agonists of the progesterone receptor (PR) signaling pathway (AID 1346784; calls by dose curve; further: nearly all actives have a fitted effect of over 30% in size)
# Summary of the method: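 PR-UAS-bla HEK 293T cells (beta-lactamase reporter under UAS) in 2% charcoal-stripped FBS, dosed with 23 nL compound after 6 hr, incubated 16hr at 37C. LiveBLAzer B/G FRET substrate added, fluorescence read after 2 hours.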
# [2] = target: Progesterone receptor (Homo sapiens) (UniProt P06401); assay: qHTS assay to identify small molecule antagonists of the progesterone receptor (PR) signaling pathway (AID 1346795; active means well fitted inhibition curve with a large enough effect in the signal ratio in the repeat runs, not every such curve was filed as active; the % refers to the signal ratio; further: potency means the concentration at half of the fitted maximal effect)
# Summary of the method: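 PR-UAS-bla HEK293T cells with beta-lactamase reporter under UAS control, in 2% charcoal-stripped FBS, treated with compounds plus 1 nM promegestone (R5020, final) for 16 hr at 37C. Read-out: FRET beta-lactamase substrate fluorescence after 2 hr at room temperature.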
# [3] = qHTS assay to identify small molecule antagonists of the progesterone receptor (PR) signaling pathway - cell viability counter screen (AID 1346798); further: series mostly up to about 92 µM; nearly all actives have a fitted effect of over 50% in size
# Summary of the method: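 PR-UAS-bla HEK293T cells, 3,000/well in 2% charcoal-stripped FBS medium, dosed with compounds plus R5020 agonist and incubated 16 h at 37C. Viability then measured in the same wells by CellTiter-Glo luminescence after 30 min at RT.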
# [4] = qHTS assay to identify small molecule agonists of the progesterone receptor (PR) signaling pathway - cell viability counter screen (AID 1346799; calls by dose curve; further: nearly all actives have a fitted effect of over 45% in size)
# Summary of the method: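 Counter screen in the PR-UAS-bla HEK293T wells (2% charcoal-stripped FBS, 16 h compound exposure at 37 C) after the bla read. CellTiter-Glo added, 30 min at room temperature, luminescence read as cell viability.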
# [5] = qHTS assay to identify small molecule antagonists of the TGF-beta/Smad signaling pathway - cell viability counter screen (AID 1346824); further: nearly all actives have a fitted effect of over 50% in size
# Summary of the method: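 Cytotoxicity counter-screen run in the same wells as the beta-lactamase Smad reporter read: CellTiter-Glo luminescence after 30 min at room temperature. HEK 293T SBE-bla cells had 5 hr compound exposure at 37 C with TGF-beta1 (0.25 ng/mL stock).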
# [6] = qHTS assay to identify small molecule agonists of the TGF-beta/Smad signaling pathway - cell viability counter screen (AID 1346829); further: top concentration of the series differs between compounds; nearly all actives have a fitted effect of over 45% in size
# Summary of the method: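 After overnight seating at 37 C and 5% CO2, reporter cells got compounds for 5 hr and FRET substrate for 2 hr; cell viability then came from CellTiter-Glo luminescence.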
# [7] = qHTS assay to identify small molecule agonists of the TGF-beta/Smad signaling pathway (AID 1346859; active means well fitted activation curve with a large enough effect in the signal ratio in the repeat runs, not every such curve was filed as active; the % refers to the signal ratio; further: series mostly up to about 77 µM)
# Summary of the method: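 SBE-bla HEK293T cells plated overnight, then compound exposure for 5 h at 37 C. Beta-lactamase reporter read with LiveBLAzer B/G FRET substrate after 2 h at room temperature, fluorescence at 405 nm excitation, 460/530 nm emission.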
# [8] = target: Thyrotropin-releasing hormone receptor (Homo sapiens) (UniProt P34981); assay: qHTS assay to identify small molecule antagonists of the thyrotropin-releasing hormone receptor (TRHR) signaling pathway (AID 1346877; active means well fitted inhibition curve with a large enough effect in the repeat runs, not every such curve was filed as active; further: series mostly up to about 51 µM)
# Summary of the method: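 TRHR-expressing HEK293 cells were seeded, cultured 18 h at 37 °C, then loaded with calcium dye for 2 h. Compounds were pre-incubated 5 min at room temperature before 1 nM TRH (final) was added, and kinetic fluorescence was recorded for 3 min.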
# [9] = Human pregnane X receptor (PXR) small molecule agonists, qHTS cell viability counter screen (AID 1346977); further: nearly all actives have a fitted effect of over 50% in size
# Summary of the method: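 PXR-Luc HepG2 cells (2,000/well, 5% charcoal-stripped FBS) preincubated 5 hr, then exposed to compounds 24 hr at 37 C. Viability read in the same wells by CellTiter-Fluor fluorescence, reagent added at 23 hr, 1 hr incubation.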
# [10] = Caspase-3/7 induction in HepG2 cells by small molecules, qHTS assay (AID 1346978); further: nearly all actives have a fitted effect of over 15% in size
# Summary of the method: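 Caspase-3/7 induction was measured by Caspase-Glo 3/7 luminescence (30 min, room temperature) after a 17 hr compound exposure of wild-type HepG2 cells seeded at 2,000 per well and pre-incubated 5 hr.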
# [11] = Caspase-3/7 induction in CHO-K1 cells by small molecules, qHTS cell viability counter screen (AID 1346979); further: nearly all actives have a fitted effect of over 35% in size
# Summary of the method: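 Wild-type CHO-K1 cells (1,500/well) treated with compound after 5 h plating; after 16 h at 37C, viability read as CellTiter-Fluor fluorescence following 1 h reagent incubation, in the same wells as the caspase read.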
# [12] = Caspase-3/7 induction in CHO-K1 cells by small molecules, qHTS assay (AID 1346980); further: nearly all actives have a fitted effect of over 15% in size
# Summary of the method: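 Luminescent Caspase-Glo 3/7 read (30min, room temperature) quantified apoptosis induction. Cells were wild-type CHO-K1, treated with compound for 17hr at 37 C and 5% CO2.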
# [13] = Caspase-3/7 induction in HepG2 cells by small molecules, qHTS cell viability counter screen (AID 1346981); further: nearly all actives have a fitted effect of over 30% in size; further: potency means the concentration at half of the fitted maximal effect
# Summary of the method: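 Wild-type HepG2 cells (2,000/well) were allowed to settle for 5 hr at 37 C, 5% CO2, then dosed with compounds in DMSO by pin transfer. After 16 hr at 37 C, CellTiter-Fluor was added and fluorescence read 1 hr later.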
# [14] = target: Nuclear receptor subfamily 1 group I member 2 (Homo sapiens) (UniProt O75469); assay: Human pregnane X receptor (PXR) small molecule agonists, qHTS assay (AID 1346982); further: nearly all actives have a fitted effect of over 35% in size; further: potency means the concentration at half of the fitted maximal effect
# Summary of the method: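 PXR-Luc HepG2 cells (CYP3A4 promoter-driven luciferase) were seeded in medium with 5% charcoal-stripped FBS, left 5 hr at 37 C, then exposed to compounds in DMSO for 24 hr. Luminescence was read after ONE-Glo addition.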
# [15] = target: Nuclear receptor subfamily 1 group I member 2 (Rattus norvegicus) (UniProt Q9R1A7); assay: Rat pregnane X receptor (rPXR) activation by small molecules, qHTS assay (AID 1346983); settings: rPXR luciferase reporter cells, One-Glo luminescence, 24 h; max activation: stronger effect = higher value; further: nearly all actives have a fitted effect of over 20% in size
# Summary of the method: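 Luminescent readout (One-Glo luciferase, 30 min room temperature) followed 24 hr compound treatment at 37 C of rPXR cells plated 2,000 per well and preincubated 5hr; qHTS format with compounds delivered in DMSO.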
# [16] = target: Nuclear receptor subfamily 1 group I member 2 (Homo sapiens) (UniProt O75469); assay: CYP3A4 induction through human pregnane X receptor (PXR) by small molecules, qHTS assay (AID 1346984); further: nearly all actives have a fitted effect of over 40% in size
# Summary of the method: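 DPX-2 cells (HepG2 co-transfected with PXR and CYP3A4 promoter-luciferase) treated with compounds 24 h at 37C; luciferin-IPA CYP3A4 substrate 3uM final added for 3 h, then One-Glo; luminescence read. qHTS format.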
# [17] = target: Nuclear receptor subfamily 1 group I member 2 (Homo sapiens) (UniProt O75469); assay: Human pregnane X receptor (PXR) activation by small molecules, qHTS assay (AID 1346985); further: nearly all actives have a fitted effect of over 40% in size
# Summary of the method: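 DPX-2 cells (HepG2 co-transfected with a PXR response element and a CYP3A4-promoter luciferase construct) were seeded at 2,000 per well, rested 5 hr at 37C, then exposed to DMSO-dissolved compounds for 24 hr. Activation was read as luciferase luminescence.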
# [18] = qHTS assay to identify small molecule agonists of the estrogen receptor alpha (ER-alpha) signaling pathway in the presence of an antagonist - cell viability counter screen (AID 1259386);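 further: series mostly up to about 92 µM; cells exposed to compounds for 22 h at 37 °C before the viability read; nearly all actives have a fitted effect of over 30% in size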
# Summary of the method: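 VM7Luc4E2 cells (endogenous full-length ER-alpha, 4×ERE-luciferase) were held 5 days in phenol red-free medium with 10% charcoal-stripped FBS, plated, then given 10.0nM ICI-182,780 and compounds at 15 concentrations for 22hr at 37C; viability read by CellTiter-Fluor fluorescence.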
# [19] = target: Thyrotropin-releasing hormone receptor (Homo sapiens) (UniProt P34981); assay: qHTS assay to identify small molecule agonists of the thyrotropin-releasing hormone receptor (TRHR) signaling pathway (AID 1346891; calls by dose curve; further: series mostly up to about 58 µM)
# Summary of the method: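 HEK293 cells expressing TRHR plated 18 h at 37 C/5% CO2, calcium dye-loaded 2 h at 37 C, then compound added (agonist mode); kinetic calcium fluorescence read 3 min at 1 s intervals; 15 concentrations in triplicate.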
# [20] = target: Thyrotropin receptor (Homo sapiens) (UniProt P16473); assay: qHTS assay to identify small molecule antagonists of the thyroid stimulating hormone receptor (TSHR) signaling pathway (AID 1259385; calls by dose curve; further: nearly all actives have a fitted effect of over 20% in size)
# Summary of the method: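 Antagonist mode: compound-treated TSHR-expressing HEK293 cells were stimulated with 1.5 ng/mL TSH (final) in presence of Ro20-1724 for 30 min at RT. HTRF cAMP detection after 1 h; each compound tested at 15 concentrations, triplicate.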
# Sequence of Progesterone receptor (Homo sapiens) (P06401 whole entry, looked up): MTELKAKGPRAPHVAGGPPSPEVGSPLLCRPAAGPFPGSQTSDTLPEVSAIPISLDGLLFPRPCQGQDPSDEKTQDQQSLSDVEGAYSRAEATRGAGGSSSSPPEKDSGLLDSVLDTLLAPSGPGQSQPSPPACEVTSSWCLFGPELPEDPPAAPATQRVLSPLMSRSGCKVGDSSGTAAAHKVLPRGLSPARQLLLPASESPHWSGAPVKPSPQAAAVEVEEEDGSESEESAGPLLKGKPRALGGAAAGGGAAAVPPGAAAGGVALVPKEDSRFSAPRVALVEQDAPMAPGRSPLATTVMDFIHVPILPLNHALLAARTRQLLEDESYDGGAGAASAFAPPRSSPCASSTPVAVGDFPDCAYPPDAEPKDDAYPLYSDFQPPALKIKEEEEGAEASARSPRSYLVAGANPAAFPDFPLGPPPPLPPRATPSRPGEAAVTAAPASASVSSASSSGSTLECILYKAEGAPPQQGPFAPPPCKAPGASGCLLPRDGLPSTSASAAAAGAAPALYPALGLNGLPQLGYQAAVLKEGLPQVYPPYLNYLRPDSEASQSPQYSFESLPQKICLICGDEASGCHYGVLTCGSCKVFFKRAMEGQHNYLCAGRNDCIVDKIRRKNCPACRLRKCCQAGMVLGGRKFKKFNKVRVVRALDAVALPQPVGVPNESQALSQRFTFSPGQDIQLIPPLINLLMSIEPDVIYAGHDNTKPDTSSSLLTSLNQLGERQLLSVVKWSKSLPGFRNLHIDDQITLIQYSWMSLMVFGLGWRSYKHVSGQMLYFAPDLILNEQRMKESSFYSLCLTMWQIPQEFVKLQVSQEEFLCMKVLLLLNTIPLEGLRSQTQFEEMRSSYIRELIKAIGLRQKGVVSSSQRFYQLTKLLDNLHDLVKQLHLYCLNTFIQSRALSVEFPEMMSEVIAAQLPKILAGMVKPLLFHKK
# Sequence of Thyrotropin-releasing hormone receptor (Homo sapiens) (P34981 whole entry, looked up): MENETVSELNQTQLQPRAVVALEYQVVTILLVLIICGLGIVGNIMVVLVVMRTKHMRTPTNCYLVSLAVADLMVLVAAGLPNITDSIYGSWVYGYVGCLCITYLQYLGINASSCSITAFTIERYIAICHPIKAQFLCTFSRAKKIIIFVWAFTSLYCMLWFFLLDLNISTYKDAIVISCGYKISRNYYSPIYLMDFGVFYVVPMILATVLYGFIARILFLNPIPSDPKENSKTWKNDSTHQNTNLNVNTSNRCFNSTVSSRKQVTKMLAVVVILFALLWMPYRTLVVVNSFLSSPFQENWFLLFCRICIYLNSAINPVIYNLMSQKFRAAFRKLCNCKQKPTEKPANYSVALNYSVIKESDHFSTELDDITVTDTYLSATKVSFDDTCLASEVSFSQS
# Sequence of Nuclear receptor subfamily 1 group I member 2 (Homo sapiens) (O75469 whole entry, looked up): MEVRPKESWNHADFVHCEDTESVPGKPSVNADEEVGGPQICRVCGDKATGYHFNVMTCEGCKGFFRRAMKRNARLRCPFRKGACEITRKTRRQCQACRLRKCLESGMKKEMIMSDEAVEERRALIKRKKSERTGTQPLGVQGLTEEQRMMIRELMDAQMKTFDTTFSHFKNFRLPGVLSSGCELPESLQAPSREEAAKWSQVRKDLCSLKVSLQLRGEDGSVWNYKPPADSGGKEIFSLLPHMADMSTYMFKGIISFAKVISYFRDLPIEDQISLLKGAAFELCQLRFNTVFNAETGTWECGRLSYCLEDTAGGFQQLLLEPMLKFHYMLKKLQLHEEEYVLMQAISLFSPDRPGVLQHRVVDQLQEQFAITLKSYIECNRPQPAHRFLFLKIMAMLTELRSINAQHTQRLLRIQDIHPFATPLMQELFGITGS
# Sequence of Thyrotropin receptor (Homo sapiens) (P16473 whole entry, looked up): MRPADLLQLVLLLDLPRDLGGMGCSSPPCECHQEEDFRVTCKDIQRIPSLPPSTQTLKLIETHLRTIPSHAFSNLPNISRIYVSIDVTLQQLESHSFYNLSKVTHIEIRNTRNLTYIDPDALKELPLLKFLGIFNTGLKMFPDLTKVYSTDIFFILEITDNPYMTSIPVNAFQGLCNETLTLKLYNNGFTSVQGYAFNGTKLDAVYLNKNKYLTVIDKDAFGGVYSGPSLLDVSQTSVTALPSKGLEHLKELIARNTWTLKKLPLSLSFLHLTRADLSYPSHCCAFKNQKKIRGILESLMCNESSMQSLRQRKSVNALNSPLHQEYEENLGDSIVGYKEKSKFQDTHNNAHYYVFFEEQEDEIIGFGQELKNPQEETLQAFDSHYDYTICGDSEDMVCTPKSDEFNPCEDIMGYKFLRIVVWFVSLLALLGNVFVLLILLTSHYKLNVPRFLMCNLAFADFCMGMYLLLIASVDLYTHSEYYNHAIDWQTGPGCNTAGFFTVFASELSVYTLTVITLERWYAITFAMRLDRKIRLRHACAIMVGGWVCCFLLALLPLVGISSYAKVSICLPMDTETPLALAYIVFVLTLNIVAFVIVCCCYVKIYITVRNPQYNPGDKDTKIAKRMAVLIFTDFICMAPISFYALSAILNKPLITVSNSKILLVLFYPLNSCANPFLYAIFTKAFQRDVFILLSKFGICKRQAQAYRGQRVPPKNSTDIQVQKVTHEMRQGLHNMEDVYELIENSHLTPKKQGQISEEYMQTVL
# Sequence of Nuclear receptor subfamily 1 group I member 2 (Rattus norvegicus) (Q9R1A7 whole entry, looked up): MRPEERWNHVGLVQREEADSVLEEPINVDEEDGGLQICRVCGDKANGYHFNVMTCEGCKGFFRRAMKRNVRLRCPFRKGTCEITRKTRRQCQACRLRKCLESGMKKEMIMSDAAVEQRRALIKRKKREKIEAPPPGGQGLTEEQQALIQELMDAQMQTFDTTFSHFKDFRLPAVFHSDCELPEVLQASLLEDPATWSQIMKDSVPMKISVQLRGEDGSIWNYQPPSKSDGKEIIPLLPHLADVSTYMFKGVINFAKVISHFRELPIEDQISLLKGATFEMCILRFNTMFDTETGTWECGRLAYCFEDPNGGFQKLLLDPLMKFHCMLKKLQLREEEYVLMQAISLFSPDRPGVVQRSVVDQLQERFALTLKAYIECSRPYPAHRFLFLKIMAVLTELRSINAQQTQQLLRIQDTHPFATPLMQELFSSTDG
Structure (SMILES),Potency [1],Potency [2],Potency [3],outcome [4],Potency [5],Potency [6],outcome [7],outcome [8],Potency [9],outcome [10],Potency [11],outcome [12],Potency [13],Potency [14],max activation [15],Potency [16],Potency [17],Potency [18],outcome [19],outcome [20]
COP(=S)(OC)Oc1ccc(SC)c(C)c1,inactive,13.5 µM (active),inactive,inactive,inactive,inactive,inactive,inactive,inactive,inactive,inactive,inactive,inactive,60.4 µM (active) and 37.6 µM (active),1.15% (inactive),inactive,inactive,,,
O=S(=O)(O)OOS(=O)(=O)O,inactive,inactive,inactive,inactive,inactive,inactive,inactive,inactive,inactive,inactive,inactive,inactive,inactive,inactive,,,,inactive,inactive,
CC12CC1(C)C(=O)N(c1cc(Cl)cc(Cl)c1)C2=O (centres undefined),inactive,,inactive,inactive,inactive,inactive,inactive,inactive,inactive,inactive,,inactive,inactive,60.9 µM (active) and 24.3 µM (active),,,,,inactive,
CCCOC(=O)c1ccccc1C(=O)OCCC,inactive,inactive,inactive,inactive,inactive,inactive,inactive,inactive,inactive,inactive,,inactive,inactive,inactive,,,,,,
ClC(Cl)c1ccccc1,inactive,inactive,inactive,inactive,inactive,inactive,inactive,inactive,inactive,inactive,inactive,inactive,inactive,inactive,,,,,inactive,
CN(C)CCC#N,inactive,inactive,inactive,inactive,inactive,inactive,inactive,inactive,inactive,inactive,inactive,inactive,inactive,inactive,,,,inactive,inactive,
COc1cc(-c2ccc(N)c(OC)c2)ccc1N,inactive,48.8 µM (active) and 27.3 µM (active) and 46.3 µM (active),,inactive,inactive,inactive,inactive,inactive,inactive,inactive,,inactive,inactive and 46.3 µM (active),,,,,inactive,inactive,
Cc1cccc(N)c1,inactive,inactive,inactive,inactive,inactive,inactive,inactive,inactive,inactive,,,inactive,inactive,54.6 µM (active) and inactive,,,,,,
Cl[C@H]1OCCO[C@@H]1Cl,inactive,inactive,inactive,inactive,inactive,inactive,inactive,inactive,inactive,inactive,,inactive,inactive,inactive,,,,,,inactive
